Assay outcomes as filed in PubChem BioAssay.
Only some compounds are listed: those with a hit (about 1.9% of all), similar ones and a draw of the others.
PINK1 modulator = modulators of PINK1 expression; AID 624263; 410,000 compounds, 0.2% hits; Potency, µM (titrated, usually from 76.6 µM), actives largely listed as activators; PINK1 immunofluorescence, high-content cytometry, 24 h; active = well fitted activation curve with a large enough effect; inconclusive = small, poorly fitted or top-dose-only effect; cell line not stated here; also: nearly all actives have a fitted effect of over 65% in size
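Measures PINK1 amount and localization on or inside mitochondria by immunofluorescence. Stable cells get compounds at 5 concentrations for 24 hours before fixation and staining; CCCP controls included.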
Menin-MLL FL inh = displaces fluorescein MLL peptide from human menin. Fluorescence polarization, fluorescein-MLL peptide displacement from menin. 290,000 tested, under 10 active. FP activity change, % at 61.4 µM; active = well fitted curve in the direction sought with a large enough effect in the polarisation, not every such curve was filed as active; inconclusive = small, poorly fitted or top-dose-only effect, or effect the other way, or a change in a side signal; inactive = no such curve, though single readings can be large or run the other way; the % refers to the polarisation
ClpP mod = qHTS Assay for Activators of ClpP; ATP-dependent Clp protease proteolytic subunit (Bacillus subtilis (strain 168)), P80244; Potency, µM (top dose mostly 57.5 µM); purified B. subtilis ClpP, FRET peptide cleavage, 20 min; AID 651965, 2013; 340,000 compounds, 1.9% hits; active = well fitted falling curve with a large enough effect; inconclusive = small, poorly fitted or top-dose-only effect; inactive = no such curve, though single readings can be large or run the other way; also: the source files actives as falling curves though it sought activators and does not explain the sign; nearly all actives have a fitted effect of over 65% in size
Target sequence (P80244 whole entry, looked up): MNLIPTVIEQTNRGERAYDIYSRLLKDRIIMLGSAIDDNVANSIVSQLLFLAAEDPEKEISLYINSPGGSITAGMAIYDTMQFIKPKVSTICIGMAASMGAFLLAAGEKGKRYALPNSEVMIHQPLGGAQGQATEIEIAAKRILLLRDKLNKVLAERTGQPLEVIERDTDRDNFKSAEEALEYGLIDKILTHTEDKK
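FRET quenching reversal measured ClpP activation: 10 microg/mL B. subtilis ClpP at pH 8 with the FRET-FV decapeptide, read at 430 nm after 320 nm excitation. The 20-min minus 0-min signal was scaled between DMSO/no-enzyme wells and ADEP (5.8 microM final).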
Epigenetic reg = epigenetic control regulation, reporter derepression | murine LDR cells, GFP reporter derepression, 30 h | Potency, µM (doses to about 53.9 µM), hits mostly activators | 280,000 compounds, 0.2% hits | AID 1865; active = well fitted activation curve with a large enough effect; inconclusive = small, poorly fitted or top-dose-only effect; also: nearly all actives have a fitted effect of over 60% in size
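Murine LDR cells carrying a silenced, genomically integrated CMV-driven GFP reporter were exposed to compound for 30 hours at 37 C. After PBS washes, GFP-positive cells (20–120 um objects) were counted by laser-scanning microplate cytometry.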
MLL CXXC-DNA inh = inhibitors of human MLL CXXC domain-DNA interaction; Q03164; MLL-CXXC / FITC-HOXA9 DNA fluorescence polarization; Potency, µM (doses to about 115 µM), usual class: inhibitors; 290,000 compounds, 0.037% hits; AID 2662; active = well fitted inhibition curve with a large enough effect in the polarisation, with a control signal flat, not every such curve was filed as active; inconclusive = small, poorly fitted or top-dose-only effect, or effect the other way, or a change in a side signal; inactive = no such curve, though single readings can be large or run the other way; the % refers to the polarisation
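Fluorescence polarization: 7 uM MLL-CXXC (stock) preincubated 5 min with compounds, then 50 nM fluorescein-HOX-A9 DNA (stock) added; 30 min ambient. Buffer 50 mM Tris-HCl pH 7.5, 50 mM NaCl, 1 mM DTT, 0.05% BSA.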
Menin MLL FP TR = menin-MLL binding inhibition, Texas Red mutant peptide. Menin + Texas Red MLL mutant peptide, fluorescence polarization. Potency, µM (top dose mostly 61.6 µM), usual class: inhibitors. 270,000 compounds, 0.23% hits. AID 1768; active = well fitted inhibition curve with a large enough effect in the polarisation, with a control signal flat, not every such curve was filed as active; inconclusive = small, poorly fitted or top-dose-only effect, or effect the other way, or a change in a side signal; inactive = no such curve, though single readings can be large or run the other way; the % refers to the polarisation
Numbers stand for hits; i = inactive; ? = inconclusive; nt = no result shown; ! = not active in a repeat.

SMILES	PINK1 modulator	Menin-MLL FL inh	ClpP mod	Epigenetic reg	MLL CXXC-DNA inh	Menin MLL FP TR
Cc1c(-n2c(SCC(=O)O)nnc2-c2ccccc2Cl)c(=O)n(-c2ccccc2)n1C	i	i	35.5µM	i	i	i
C1=Cc2ccccc2/C1=C\c1cc2c3c(c1)CCCN3CCC2	i	nt	i	nt	nt	nt
O=C1NC[C@H](Cc2ccccc2)N(C[C@@H]2CCCN2C[C@H](Cc2ccc(O)cc2)N2C[C@H](Cc3ccccc3)N(CCc3ccccc3)C(=O)C2=O)C1=O	i	nt	i	nt	nt	nt
N#CCCCS(=O)(=O)c1nnnn1-c1ccc(F)cc1Br	nt	i	nt	?	nt	i
CC(C)(C)NC(=O)c1cccc(NC(=O)Cc2cccs2)c1	i	i	35µM	i	i	i
CCOC(=O)c1sc2nc(CC(=O)OC)nc(NCc3ccc(F)cc3)c2c1C	i	i	3.55µM	i	i	i
CC1CCN(C(=O)Cn2c(-c3cccs3)cc3cc(Cl)ccc32)CC1	i	nt	35.5µM	i	nt	nt
COC(=O)c1sc(-c2ccccc2)cc1NC(=O)Nc1ccccc1Cl	i	nt	i	i	nt	nt
Cc1ccc(C2Nc3ccc4ccccc4c3C3=C2C(=O)CC(C)(C)C3)o1 (stereo unspecified)	i	i	14.1µM	i	i	i
c1csc(CNc2nc(CN3CCCC(c4nc5ccccc5o4)C3)nc3ccccc23)c1 (stereo unspecified)	i	nt	nt	nt	nt	nt
Cc1ccc(S/C=C\C(=O)c2ccccc2)cc1	12.6µM	i	i	i	i	?
Cc1cccc(OCCOCCSc2ncccn2)c1	i	i	i	i	i	i
Cc1cc(C)n2nc(SCC(=O)N3CCN(c4ccccc4)CC3)nc2n1	i	nt	32µM	nt	nt	nt
Cc1cc2nc(N3CCC(NC(C)c4nc(-c5ccccn5)no4)CC3)nc(C)c2cc1C (stereo unspecified)	i	nt	nt	nt	nt	nt
COc1ccc(S(=O)(=O)Nc2cccc(C)c2C)c2cccnc12	i	i	nt	nt	i	i
C=CCS(=O)(=O)N1CCCC(N2CCN(c3ccccc3OC)CC2)C1 (stereo unspecified)	i	i	i	nt	i	i
CC(NS(=O)(=O)c1ccccc1[N+](=O)[O-])c1ccccn1 (stereo unspecified)	i	nt	i	nt	nt	nt
COc1cc(-c2c(C#N)c(N)nc3c2c(C)nn3-c2ccc(C)c(C)c2)cc(OC)c1OC	i	?	25.1µM	i	i	i
Cc1ccccc1C(=O)N1CCc2c(cnc(C)c2CNC(=O)CN2CCCCC2)C1	i	nt	nt	nt	nt	nt
Cc1ncc2c(c1CNC(=O)c1ccc3c(c1)OCO3)CCN(C(=O)/C=C/c1ccccc1Cl)C2	i	nt	nt	nt	nt	nt
N#Cc1nc(N2CCCCC2)nc(N(c2ccccc2)c2ccccc2)n1	i	nt	?	nt	nt	nt
COc1cc2c(NC3CCN(C)CC3)nc(N3CCCN(C)CC3)nc2cc1OCCCN1CCOCC1	i	nt	i	nt	nt	nt
O=C(c1cccc(C(=O)N2CCN(Cc3ccccc3)CC2)c1)N1CCN(Cc2ccccc2)CC1	i	i	i	i	i	?
COc1ccccc1/C=C/c1cncc(/C=C/c2ccccc2OC)c1	i	nt	i	nt	nt	nt
Cc1ccc(O)c(-c2cc(C(F)(F)C(F)F)nc(-c3ccccc3)n2)c1	i	i	25.1µM	i	i	nt
SMILES	PINK1 modulator	Menin-MLL FL inh	ClpP mod	Epigenetic reg	MLL CXXC-DNA inh	Menin MLL FP TR
COc1ccccc1NC(=O)c1sc2nc(C)c(C(=O)Nc3ccc(C)cc3C)c(-c3ccco3)c2c1N	i	nt	i	8.91µM	nt	nt
Cc1nc2c(C(=O)NCc3ccc4c(c3)OCO4)c[nH]n2c(=O)c1Cl	i	i	31.6µM	i	i	i
c1ccc2nc(-c3nc4ccccc4[nH]3)ccc2c1	i	i	31.6µM	i	i	i
CC1CCCCN1Cc1c(O)ccc2c(=O)c(-c3ccc(Cl)cc3)coc12 (stereo unspecified)	i	i	13µM	i	i	i
COc1cc(=O)n2c(c1C(=O)N(C)Cc1nccs1)CCN(Cc1ccc(F)c(F)c1)CC2	i	nt	nt	nt	nt	nt
COc1ccc(Cl)cc1NC(=O)c1cccc([N+](=O)[O-])c1O	22.4µM	nt	i	nt	nt	nt
CC1CCCCN1Cc1c(O)ccc2c(=O)c(-c3ccc(Br)cc3)coc12 (stereo unspecified)	i	i	i	nt	i	i
COC(=O)c1ccccc1NC(=O)Oc1ccc(F)cc1	i	i	25µM	i	i	nt
Cc1cc(-c2ccnc(-n3ncc(C(=O)NCC4CCCN(C)C4)c3C3CC3)n2)c(C)s1 (stereo unspecified)	i	nt	nt	nt	nt	nt
Cn1cc(-c2nnc(-c3ccccc3)o2)c2ccccc21	i	i	14µM	i	i	i
COc1cc2c(N3CCOCC3)cc(O)c(CC(=O)Nc3ccccc3)c2cc1OC	i	i	28.2µM	i	i	i
COc1ccc2cc(C(N)=O)c(=Nc3ccccc3)oc2c1	i	i	nt	i	i	i
Nc1c(S(=O)(=O)c2cccs2)c2nc3ccccc3nc2n1Cc1ccc2c(c1)OCO2	i	i	14µM	i	i	?
O=C1c2ccccc2C2=Nc3ccccc3SC(c3cccc(F)c3)C12 (stereo unspecified)	40µM	i	i	i	i	?
CCOC(=O)NC(=O)/C(C#N)=N\Nc1ccc(Cl)cc1	i	i	i	i	i	?
CC(C)(C)C(=O)Nc1ccc2c(c1)C(=O)C(=O)c1ccccc1-2	i	nt	i	nt	nt	nt
C=CCOc1ccc2c(CC)cc(=O)oc2c1C	i	i	25.1µM	i	i	i
C=CCNc1oc(-c2cccc3ccccc23)nc1C#N	nt	i	3.2µM	i	i	i
CN(CC1COCCO1)C(=O)c1cnn(-c2nccc(-c3ccccc3C(F)(F)F)n2)c1C1CC1 (stereo unspecified)	i	nt	nt	nt	nt	nt
OC1CCN(Cc2ccc3c(c2)CN(Cc2ccc(Oc4ncccn4)cc2)CCO3)CC1	i	nt	nt	nt	nt	nt
CCc1nnc(NC(=O)CSc2nc(-c3ccccc3)cc(-c3ccc(OC)cc3)c2C#N)s1	i	i	i	?	?	i
Nc1c(C(=O)Nc2ccc(S(=O)(=O)N3CCCC3)cc2)sc2nc3cc4c(cc3cc12)CCC4	?	?	25.1µM	3.55µM	i	i
O=C(O)/C=C/c1nc(-c2ccccc2)n2ccccc12	i	i	31.6µM	i	i	i
Cc1cccc(C(=O)NCC(=O)N2CCN(c3ccccn3)CC2)c1	i	nt	28.2µM	nt	nt	nt
O=C1CC(C(=O)N2CCCC(c3nc(-c4ccncc4)ncc3-c3ccccc3)C2)C2(CCCCC2)O1 (stereo unspecified)	i	nt	nt	nt	nt	nt
COc1ccc(CCC(=O)N(C)CC(=O)Nc2ccc(N3CCOCC3)cc2)cc1	i	i	nt	i	i	i
